# Measurements: PubChem BioAssay (NCI)
# Compounds without any hit were thinned out: in the full panel of roughly 79,000, 15% have a hit. Active and inactive are the calls of the source. Cut-off read from the data, not from the text of the source: active = growth inhibition above about 70%; inactive = the rest.
# Test: NCI Yeast Anticancer Drug Screen. Data for the rad50 strain (AID 155);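 note: 0% = growth of vehicle-only cultures of the same strain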
# Conditions: S. cerevisiae rad50 strain growth inhibition; at 50.0 µM; active compounds read high
# How it was run: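 Relative growth inhibition (compound vs vehicle) was measured in yeast with a defined repair-gene alteration.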
row,Compound,growth inhibition
1,CCOC(=O)C[P+](c1ccc(C)cc1)(c1ccc(C)cc1)c1ccc(C)cc1,96.7% (active)
2,O=C(NCCl)Nc1ccccc1,57.7% (inactive)
3,O=c1[nH]c2ccccc2c2cccc(F)c12,94.2% (active)
4,O=C(c1c(F)c(F)c(F)c(F)c1F)N1CCN(C(=O)c2c(F)c(F)c(F)c(F)c2F)C1=S,88.2% (active)
5,O=C(CNS(=O)(=O)Cc1ccccc1)NCC(=O)NNc1ccccc1,59.5% (inactive)
6,CC1(C)C(=O)N(CCCCCCN2C(=O)C(C)(C)c3ccccc32)c2ccccc21,79.5% (active)
7,CC(=O)Nc1cccc2c1ccc1ccc3ccccc3c12,77.3% (active)
8,COc1ccc(-c2noc(=O)c3ccccc23)cc1,-5.8% (inactive)
9,c1ccc([B-](c2ccccc2)(c2ccccc2)c2ccccc2)cc1,98.2% (active)
10,CCc1cccc(C)c1N1C(=O)C(=O)C(c2nc3ccccc3o2)/C(=N\NS(=O)(=O)c2ccc(C)cc2)C1=O (centres undefined),-6.6% (inactive)
11,Cc1ccc(-[n+]2cc([O-])on2)cc1,27.4% (inactive)
12,CCOC(=O)C(Cc1cn(S(=O)(=O)c2ccccc2)c2ccccc12)(NC(C)=O)C(=O)OCC,61.8% (inactive)
13,CC(=O)N1C=C2CCC3c4ccccc4NC3C2CC1 (centres undefined),33.2% (inactive)
14,O=c1cccccc1[O-].O=c1cccccc1[O-].O=c1cccccc1[O-].[Ce+3],90% (active)
15,CC(=O)OC(C#N)CC(C)(C)/[N+]([O-])=[N+](\[O-])C(C)(C)CC(C#N)OC(C)=O (centres undefined),23.9% (inactive)
16,O=C(O)C1(Cc2ccc3c(c2)CCC3)Cc2cc3c(cc2C1)CCC3,82.8% (active)
17,COC(=O)C12OCC34C(CC5C(C)C6=CC(=O)OC6=CC5(C)C3C(O)C1O)OC(=O)C(OC(C)=O)C24 (centres undefined),91.6% (active)
18,O=S(=O)(c1cc(Cl)ccc1Cl)N1CCc2ccccc2C1,16.1% (inactive)
19,CSC(=S)n1nc(-c2cccs2)c(N=Nc2ccc(Cl)cc2)c1C(F)(F)F,83.8% (active)
20,O=[N+]([O-])C1=Cc2ccccc2S(=O)(=O)CC1,92.9% (active)

row,Compound,growth inhibition
1,COc1ccc(/C=N/n2c(C)nc3c(sc(=S)n3-c3ccccc3)c2=O)cc1,13.6% (inactive)
2,Fc1ccc(NC(=S)SCc2ccccc2)cc1F,97.3% (active)
3,O=[N+]([O-])c1cccc2c1[nH]c1c(-c3ccccc3)nccc12,87.8% (active)
4,CCOC(=O)CC(=O)/C=C/c1ccncc1,-19.2% (inactive)
5,c1ccc([P+](c2ccccc2)(c2ccccc2)C2CCCC2)cc1,96.8% (active)
6,COc1cc(Cc2n[nH]c(=S)n2-c2ccccc2)c(S(N)(=O)=O)cc1OC,10.1% (inactive)
7,CCCCCN(CCCCC)CCNc1ccc(C)c2sc3ccccc3c(=O)c12,98.6% (active)
8,COC(=O)[C@@]12OC[C@]34[C@H]([C@@H](O)[C@@H]1O)[C@@]1(C)CC(=O)C(O)=C(C)[C@@H]1C[C@H]3OC(=O)[C@H](OC(=O)C(Cc1ccccc1)NC(=O)OC(C)(C)C)[C@@H]24 (some centres undefined),85.8% (active)
9,CC(=O)Nc1ccc(C(=O)C(C)Br)cc1 (centres undefined),62.8% (inactive)
10,COc1ccc2c(c1)[n+]([O-])c(C(N)=O)c(N)[n+]2[O-],99.4% (active)
11,Cc1c2c(c(C)c3c4c(oc13)CCCC4)C=NCC2,69.7% (inactive)
12,CC1C(C(=O)O)CC([N+](=O)[O-])C(Cl)C1[N+](=O)[O-] (centres undefined),20.9% (inactive)
13,CCN(CC)c1ccc(N=C2C=C(C(=O)Nc3cccc(Cl)c3)C(=O)c3ccccc32)c(C)c1,-17.9% (inactive)
14,C[N+](C)(C)CCN(Cc1cccs1)c1ccccn1,20.2% (inactive)
15,O=C(c1ccccc1)c1c(CO[N+](=O)[O-])n([O-])c2ccccc2[n+]1=O,98.5% (active)
16,CCC[C@H]1[C@H](CCC)[C@@]2(OC(=O)C3=C2CCC=C3)[C@]12OC(=O)C1=C2CCC=C1,87.8% (active)
17,O=C(CC(=O)c1ccccc1NC1=Cc2ccccc2C(=O)C1=O)C(=O)NC1=C(Cl)C(=O)c2ccccc2C1=O,88% (active)
18,C=CC[P+](CC[P+](CC=C)(c1ccccc1)c1ccccc1)(c1ccccc1)c1ccccc1,2.6% (inactive)
19,NCC1CCNCC1,-16.7% (inactive)
